Drawing on PubChem BioAssay (EPA / NIEHS), this text covers outcome and AC50 for 40 compounds.

As usually defined, the AC50 is the midpoint of the concentration-response curve, whichever way the signal moves.

Active and inactive are the calls of the source. The calls were made as follows: active = hit-call score of the fitted dose curve at least 0.9, where 1 is the maximum; inactive = score below 0.9.

In this test the target is Cellular tumor antigen p53 (Homo sapiens) (UniProt P04637). Nature of the test: ATG_p53_CIS: Attagene CIS-FACTORIAL HepG2 Assay for human p53 Transcription Factor (AID 2282994). As to conditions: HepG2 p53 cis-element reporter, Attagene mRNA; actives raise or lower the signal. The procedure: ATG_CIS is a cell-based, multiplexed-readout assay that uses HepG2, a human liver cell line, with measurements taken at 24 hours after chemical dosing in a 24-well plate.ATG_p53_CIS is one of 52 assay component(s) measured or calculated from the ATG_CIS assay. It is designed to make measurements of mRNA induction, a form of inducible reporter, as detected with fluorescence intensity signals by Reverse transcription polymerase chain reaction (RT-PCR) and Capillary electrophoresis technology.Data from the assay component ATG_p53_CIS was analyzed into 1 assay endpoint. This assay endpoint, ATG_p53_CIS, was analyzed with bidirectional fitting relative to DMSO as the negative control and baseline of activity. Using a type of inducible reporter, measures of mRNA for gain or loss-of-signal activity can be used to understand the reporter gene at the transcription factor-level as they relate to the gene TP53. Furthermore, this assay endpoint can be referred to as a primary readout, because this assay has produced multiple assay endpoints where this one serves a reporter gene function. To generalize the intended target to other relatable targets, this assay endpoint is annotated to the dna binding intended target family, where the subfamily is tumor suppressor.
Sequence of Cellular tumor antigen p53 (Homo sapiens) (P04637 whole entry, looked up): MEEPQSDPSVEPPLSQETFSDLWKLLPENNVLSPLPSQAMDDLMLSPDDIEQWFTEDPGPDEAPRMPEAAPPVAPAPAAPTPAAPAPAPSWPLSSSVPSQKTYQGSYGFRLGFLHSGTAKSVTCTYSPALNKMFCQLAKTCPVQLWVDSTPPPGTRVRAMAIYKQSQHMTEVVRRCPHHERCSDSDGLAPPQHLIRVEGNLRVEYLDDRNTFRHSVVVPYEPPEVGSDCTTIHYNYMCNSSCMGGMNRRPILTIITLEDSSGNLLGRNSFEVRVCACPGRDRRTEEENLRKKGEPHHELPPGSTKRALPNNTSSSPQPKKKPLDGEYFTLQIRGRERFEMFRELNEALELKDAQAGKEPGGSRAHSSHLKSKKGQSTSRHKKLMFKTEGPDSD
Human liver HepG2 cells are transiently transfected with multiple reporter transcription units (MRTUs) in 6-well plates using FuGene 6 reagent (Roche; 3 ml FuGene/1 mg DNA). The MRTU constructs are regulated by a cis-regulating element (promoter). […] A major difference between the CIS and TRANS system is that in CIS activities of endogenous TFs are measured, whereas the TRANS assay evaluates changes in activities of exogenous, chimeric NR-Gal4 proteins. […] At the end of 24 hour incubation, total RNA was isolated using TriZol reagent (Invitrogen). The isolated RNA is then reverse-transcribed using oligo(dT) primer and Mo-MLV reverse transcriptase (Invitrogen) with DNAse I (Ambion) treatment for 30 min. The one-tenth of the produced cDNA was amplified by PCR using Taq DNA polymerase (Invitrogen) and two reporter sequence-specific primers. The PCR products were fluorescently labeled by primer extension with 6-arboxyfluorescein (6-FAM) 5'-labeled reporter sequence-specific primer (2 min at 95 C, 20 s at 68 C and 10 min at 72 C) and these products were digested with 5U of HpaI (New England Biolabs) for 2h at 37 C. The fragments were purified using Qiaquick PCR columns (Qiagen), analyzed on an ABI 3130xL genetic analyzer (Applied Biosystems) with peak positions identified by using a set of X-rhodamine (ROX)-labeled MapMarker1000 molecular weight standards (BioVentures). The raw capillary electrophoresis data was processed using Attagraph software (Attagene).
Take `CC(C)(Oc1ccc(C2CC2(Cl)Cl)cc1)C(=O)O` (stereo not given): the compound was classed as inactive. In the case of `CCOC(=O)CC`, the compound was called inactive.

Turning to `CC(C)(c1cc(Br)c(OCCO)c(Br)c1)c1cc(Br)c(OCCO)c(Br)c1`, the AC50 is 7 µM (active). For the compound `COC(=O)/C=C\C(=O)O`, the compound was called inactive. Same read-out and setting: the entry for `c1ccc2c(c1)ccc1cc3c(ccc4ccccc43)cc12` is “inactive”. On the same count and under the same terms, the entry for `O=C1CCCC(=O)O1` is “inactive”; for `Clc1nc2ccccc2s1` it is “inactive”. `CCOC(F)(F)C(F)(F)C(F)(F)C(F)(F)F`: the call was inactive.

Take `CN1C(=O)N(C)C(O)C1O` (stereo not given): the call was inactive. For the compound `CCCCCCCCCCCCCCCC[N+](C)(C)CC`, the AC50 is 11.8 µM (active). Turning to `CC(=O)Oc1ccc(C(C)=O)cc1`, the compound was called inactive. In the case of `Cc1cnc(NC(=O)C2=C(O)c3ccccc3S(=O)(=O)N2C)s1`, the call was inactive.

For `CC1OC1C1CCC2(C)OC2C1` (stereo not given), the compound was classed as inactive.

Take `CCOCC(=O)O`: the outcome was inactive. On the same count and under the same terms, the entry for `O=C1OC(=O)c2cc(Oc3ccc4c(c3)C(=O)OC4=O)ccc21` is “inactive”; for `NC(CO)(CO)CO` it is “inactive”. On the same count and under the same terms, the entry for `COCc1c(C(C)C)nc(C(C)C)c(/C=C/[C@@H](O)C[C@@H](O)CC(=O)O)c1-c1ccc(F)cc1` is “inactive”; for `Cc1ccc(C2OC[C@@H]3OC(c4ccc(C)cc4)O[C@H]([C@H](O)CO)[C@@H]3O2)cc1` (stereo not given in full) it is “inactive”; for `O=C(O)c1ccccc1Nc1cccc(C(F)(F)F)c1` it is “inactive”. On the same count and under the same terms, the entry for `N#[N+]c1ccc2c(S(=O)(=O)[O-])cccc2c1O` is “inactive”; for `CCC(C)OC(=O)c1ccc(O)cc1` (stereo not given) it is “inactive”; for `C=COCCCC` it is “inactive”. As for `CCCCCCC(O)CO` (stereo not given), the result was inactive.

As to `NC(=O)c1ccccc1O`, the result was inactive. Same read-out and setting: the entry for `O=S(=O)(O)CC(O)CCl` (stereo not given) is “inactive”. For `C#CC1(O)CC[C@H]2[C@@H]3CCC4=CCCC[C@@H]4[C@H]3CC[C@@]21C` (stereo not given in full), the concentration at half-maximal activity (AC50) was 33.4 µM (active). With `O=C(/C=C/C=C/c1ccc2c(c1)OCO2)N1CCCCC1`, the call was inactive. Still for that read-out and setting: the entry for `C=C(C)[C@H]1CC=C(C)CC1` is “inactive”; for `Cc1cc(=O)n(-c2ccccc2)n1C` it is “inactive”; for `NCCCN1CCN(CCCN)CC1` it is “inactive”. As for `Cc1cc(C)c(C)c(C)c1`, the outcome was inactive. The same measure, in the same setting: the entry for `O=C(C(Cl)Cl)N1CCOC12CCCCC2` is “inactive”; for `O=S(=O)(O)c1cc(S(=O)(=O)O)c2ccc3c(S(=O)(=O)O)cc(S(=O)(=O)O)c4ccc1c2c43` it is “inactive”. Same read-out and setting: the entry for `C=C(C)C(=O)OCC(C)C` is “inactive”; for `O=C(O)Cc1c(Cl)ccc(Cl)c1Cl` it is “inactive”. Still for that read-out and setting: the entry for `Cc1ccc(C(C)(C)C)cc1` is “inactive”; for `C1CN(SSN2CCOCC2)CCO1` it is “inactive”; for `OCCN(CCO)c1ccccc1` it is “inactive”. Consider `C1=Cc2ccccc2C1`, for which the compound was classed as inactive. Same read-out and setting: the entry for `C[Si](C)(CCCN)O[Si](C)(C)CCCN` is “inactive”.
